# Compound activity (PubChem)
# TDP1 cell CPT = growth inhibition of DT40 Tdp1-/-;hTDP1 cells with camptothecin (screen for TDP1 inhibitors) | chicken DT40 Tdp1-/-;hTDP1 cells + 20 nM CPT, ATP luminescence, 48 h | Potency, µM (top dose mostly 46.2 µM), for the others: at the highest dose activity change, negative = growth inhibition, most hits filed as inhibitors | 420,000 compounds, 12% hits | AID 686979; also: % is scaled to controls: 0 for no effect and ±100 for the full control effect; nearly all actives have a fitted effect of over 55% in size
#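 Chicken DT40 Tdp1-/- cells complemented with human TDP1, 400 cells/well, exposed to compounds plus 20 nM camptothecin for at least 48 h at 37 C; viability read as ATP content by CellTiter-Glo luminescence.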
# TGFb SMAD3 inh = inhibitors of TGF-b signaling; HepG2 CAGA-GFP TGF-b/SMAD3 reporter, GFP fluorescence, 18 h; TGF-beta stimulated, 500 pg/mL final; Potency, µM (top dose mostly 46.1 µM), for the others: at the top dose activity, negative = inhibition, actives largely listed as inhibitors; 410,000 compounds, 1.2% hits; AID 588855; also: % is scaled to controls: 0 for no effect and ±100 for the full control effect; nearly all actives have a fitted effect of over 65% in size
#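 HEPG2 CAGA-GFP cells (1000/well, DMEM with 1% FBS) were pre-incubated 2 h at 37 degrees C, given compound by pin tool, then stimulated with TGF-beta at 500 pg/mL final for 18 h before per-cell GFP fluorescence imaging.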
# HT1080 IDH1KD tx = kills HT-1080 cells with IDH1 knockdown | HT-1080 IDH1 knockdown viability, ATP luminescence, 48 h | Potency, µM (series often up to 46.1 µM), for the others: top-dose activity, negative = toxicity, hits mostly cytotoxic | 360,000 compounds, 2% hits | AID 686971;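 also: 0% = DMSO wells and -100% = cell-free medium wells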
#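 Viability of IDH1-knockdown HT-1080 fibrosarcoma cells was assessed by CellTiter-Glo after 48 h at 37 °C with titrated compound; concentration-effect curves were classified by fit quality and response size.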
# HT1080-NT tox = kills 2HG-producing HT-1080-NT fibrosarcoma cells; HT-1080-NT fibrosarcoma viability, CellTiter-Glo ATP luminescence, 48 h; Potency, µM (top dose mostly 46.1 µM), for inactives: top-dose activity, negative = less viability, hits mostly cytotoxic; 360,000 compounds, 1.6% hits; AID 686970;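 also: NT is the 2HG producing partner of a matched IDH1 knockdown line; 0% = DMSO-treated cells and -100% = media-only wells without cells; nearly all actives have a fitted effect of over 55% in size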
#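 A 48-hour cytotoxicity screen used HT-1080-NT cells plated 2 hours before compound delivery. ATP-based CellTiter-Glo luminescence measured viability, normalized to DMSO and no-cell controls.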
# HepG2 viability = HepG2 cytotoxicity, counter-screen for TGF-b inhibitors; HepG2 CAGA-GFP viability, ATP luminescence, 18 h; Potency, µM (titrated, usually from 46.1 µM), inactives show at the highest dose activity change, negative = cytotoxicity, actives largely listed as cytotoxic; 410,000 compounds, 0.76% hits
#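 CellTiter-Glo luminescence gave cytotoxicity after 18 hours at 37 degrees C. The cells were HepG2 CAGA-GFP in 1% FBS DMEM, stimulated with 500 pg/mL TGF-beta after compound addition. %Activity was normalised to no-cell wells (complete cell-killing) and DMSO (no toxicity), and curves were fitted and classified.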
# TDP1 cell noCPT = qHTS for Inhibitors of human tyrosyl-DNA phosphodiesterase 1 (TDP1): qHTS in cells in absence of CPT | DT40 Tdp1-/- hTDP1 cells, no CPT, ATP luminescence, 48 h | Potency, µM (highest dose often 46.2 µM), for the others: at the top dose activity change, negative = growth inhibition, hits mostly inhibitors | AID 686978, 2013 | 420,000 compounds, 15% hits; also: % is scaled to controls: 0 for no effect and ±100 for the full control effect; nearly all actives have a fitted effect of over 55% in size
#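 No-CPT arm: Tdp1-/-;hTDP1 DT40 cells (400/well) plus compounds, incubated ≥48 hr at 37 °C. Readout CellTiter-Glo luminescence.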
# * hit, by the source's call; ? = inconclusive; / = no result given. This is a sample that favours compounds with a hit; in the whole collection about 17% have one here. Calls follow the shape of the dose curve; as a rule, active = well fitted curve in the direction sought with a large enough effect; inconclusive = small, poorly fitted or top-dose-only effect, or another doubt; inactive = no such curve, though single readings can be large; an effect the other way counts as inactive or inconclusive. Potency is read from the fitted curve at half-maximal effect.
SMILES,TDP1 cell CPT,TGFb SMAD3 inh,HT1080 IDH1KD tx,HT1080-NT tox,HepG2 viability,TDP1 cell noCPT
CS(=O)(=O)N1CCCC(C(=O)Nc2ccc(F)cc2F)C1 (centres undefined),-4%,2%,2%,-1%,0%,12%
O=C(Nc1ccc2oc(-c3cccnc3)nc2c1)c1ccc(-c2ccccc2)o1,12µM*,?,/,/,-35%,9.2µM*
CCCCc1ccc(NC(=O)CSc2nc(=O)n(CCN(C)C)c3c2CCC3)cc1,?,?,15µM*,21µM*,-84%,?
COC(=O)/C=C/c1ccccc1S(=O)(=O)NC(C)C,?,1%,/,/,14%,?
Cc1cc(NC(=O)c2ccc(Br)o2)ccc1NC(=O)c1ccco1,15µM*,15%,?,?,10µM*,16µM*
CN(C)CCCNc1ccc(-c2n[nH]c(=O)c3ccccc23)cc1[N+](=O)[O-],10µM*,2%,-11%,-13%,-14%,23µM*
COc1ccc(-n2cc(C(=O)OCc3ccc(Cl)cc3)c3ccccc3c2=O)cc1,-7%,43%,/,/,-6%,-1%
Cc1ccsc1C(=O)OC(C)C(=O)NC1CCCCC1C (centres undefined),-11%,17%,-3%,-1%,-20%,-16%
CCOC(=O)C1(C)CCN1C(=O)Cc1ccc(OC)cc1 (centres undefined),-1%,-8%,0%,4%,-28%,-9%
C=C(C)c1ccc(C(C)(C)NC(=O)N(Cc2ccccc2)Cc2ccco2)cc1,18µM*,3%,?,-28%,-27%,16µM*
O=C(NCc1ccco1)c1cccc2c1C(=O)c1ccc(N3CCC(N4CCCCC4)CC3)cc1S2(=O)=O,19%,9%,1%,5%,-25%,-6%
O=C(c1ccc2c(=O)n3c(nc2c1)CCCCC3)N1CCN(c2ccc(F)cc2)CC1,-22%,-7%,4%,16%,-2%,?
Cc1cc2c(cc1S(=O)(=O)CCC(=O)N1CCC(C)CC1)OCC(=O)N2,/,21%,/,/,3%,/
Cn1c(NCc2ccc(Cl)cc2)nc2ccccc21,?,-7%,?,?,-34%,15µM*
CCC(=O)c1ccc(OCc2ccc(C(=O)OC)cc2)c(OC)c1,4%,10%,0%,5%,-17%,?
CCCN1C(=O)C(O)(CC(=O)c2ccc3c(c2)OCCO3)c2ccccc21 (centres undefined),?,2%,2%,3%,11%,?
O=C1C=C(/C=C/c2ccccc2)C[C@@H](c2ccc(F)cc2)C1,?,?,2%,0%,-14%,?
CC1=C(C(N)=O)C(c2ccc(C(C)C)cc2)n2nc(SCc3ccccc3F)nc2N1 (centres undefined),-3%,-3%,/,/,-1%,0%
CCn1cc(C(=O)NC2CC(C)(C)Cc3c2cnn3-c2cccc(F)c2)cn1 (centres undefined),16µM*,7%,0%,2%,15%,21µM*
CCOc1ccccc1NC(=O)C1CCCN(c2ncnc3onc(-c4ccc(F)cc4)c23)C1 (centres undefined),21µM*,-2%,/,/,0%,23µM*
COc1ccccc1NS(=O)(=O)c1cccc(C(=O)N/N=C/c2ccc(NC(C)=O)cc2)c1,-29%,-10%,6%,3%,2%,-27%
CC(=O)Cc1nsc(NC(=O)c2ccc(-c3cc(C(F)(F)F)ccc3Cl)o2)n1,21µM*,-8%,11µM*,11µM*,-17%,13µM*
CC(=O)N1c2ccc(S(=O)(=O)N3CCC(C(=O)NCCc4ccc(Cl)cc4)CC3)cc2CC1C (centres undefined),16µM*,?,-21%,?,-17%,10µM*
O=C(/C=C/c1ccc2c(c1)OCO2)c1ccc[nH]1,23%,17%,-2%,-10%,-5%,?
NCCn1oc(=O)[nH]c1=O,-2%,/,/,/,/,0%
SMILES,TDP1 cell CPT,TGFb SMAD3 inh,HT1080 IDH1KD tx,HT1080-NT tox,HepG2 viability,TDP1 cell noCPT
COc1ccc(C2=CC(=O)N(Nc3ccccc3)C2=O)cc1,18µM*,?,16µM*,?,-151%,21µM*
C=CCOC(=O)/C=C/C(=O)NC(N)=O,10µM*,5%,-2%,3%,5%,16µM*
O=C(CCN1C(=O)[C@@H]2Cc3ccccc3CN2C1=O)NCc1ccccc1Cl,-7%,0%,5%,18%,2%,5%
O=C1S/C(=C\C=C\c2ccco2)C(=O)N1c1ccc(O)cc1,18µM*,19%,?,?,-12%,?
c1ccc(-c2nnc(-c3ccccn3)nn2)nc1,15µM*,-10%,-13%,-9%,-46%,?
COc1cccc2[nH]c(C(=O)NN)c(N)c12,?,3%,-11%,-2%,-4%,16µM*
CC(NC(=O)c1ccco1)c1nc(-c2ccccc2Cl)no1 (centres undefined),-18%,-18%,-6%,0%,22%,-10%
CCOc1cc(CN2CCSCC2)ccc1O,-11%,-16%,3%,0%,-6%,?
COc1ccccc1NC(=O)CN1CCN(CC(=O)Nc2ccccc2F)CC1,?,-2%,9%,8%,-15%,?
